# From PubChem
# An excerpt weighted towards active compounds, which were near 21% of everything screened.
# CYP2C19 activ = human CYP2C19 activators, primary screen, biochemical, luminescence; activation factor at 5 µM; 96,000 tested, under 10 active; recombinant CYP2C19, luciferin-H EGE luminescence; hits give high values; 0 = fully inhibited enzyme, 1 = untreated enzyme;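 active = activation factor of at least 2 at 5 µM in the primary screen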;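 also: 0 = wells with 2.5 mM tranylcypromine and 1 = vehicle-only wells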
# Target sequence (P33261 whole entry, looked up): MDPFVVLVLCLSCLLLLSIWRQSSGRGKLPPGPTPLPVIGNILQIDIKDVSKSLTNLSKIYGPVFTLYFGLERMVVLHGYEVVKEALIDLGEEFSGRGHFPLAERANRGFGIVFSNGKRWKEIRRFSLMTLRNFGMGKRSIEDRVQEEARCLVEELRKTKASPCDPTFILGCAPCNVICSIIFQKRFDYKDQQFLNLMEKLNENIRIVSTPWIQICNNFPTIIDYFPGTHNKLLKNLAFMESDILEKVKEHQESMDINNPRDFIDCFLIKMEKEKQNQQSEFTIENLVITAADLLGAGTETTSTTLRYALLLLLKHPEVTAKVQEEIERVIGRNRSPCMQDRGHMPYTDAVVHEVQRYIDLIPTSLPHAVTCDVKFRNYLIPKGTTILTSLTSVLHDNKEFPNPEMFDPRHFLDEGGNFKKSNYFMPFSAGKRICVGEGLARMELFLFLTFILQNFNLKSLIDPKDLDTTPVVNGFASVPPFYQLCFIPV
# MRP1 act = H69AR viability gain despite doxorubicin, primary screen, MRP-1 activator project, H69AR cells, CellTiter-Glo. 140,000 tested, 0.61% active. viability increase, % at 10 µM. viability rescue. AID 799, 2007;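 active = viability gain under doxorubicin at or above a set limit, the compound median plus 3 SD, cut at about 4.7% in these data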;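 also: MRP-1 overexpressing cells given doxorubicin 25 µM after compound pretreatment; 18-22 h compound pretreatment then 72 h with doxorubicin before readout; 0% = doxorubicin-only wells and 100% = vehicle-treated cells without doxorubicin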
# CYP2C9 inh = blockers of cytochrome P450 2C9 activity – biochemical, luminescence, ADME assay, primary screen | P11712 | inhibition, % at 5 µM | CYP2C9 Supersomes, luciferin-H conversion | 96,000 tested, 20% active;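 active = blocking of liver enzyme CYP2C9 beyond about 50% at 5 µM, limit read from the data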
# CYP2C19 inhib = blockers of cytochrome P450 2C19 activity – biochemical, luminescence, ADME assay, primary screen; CYP2C19 Supersomes, luciferin-H EGE luminescence, 30 min; AID 778, 2007; 96,000 tested, 21% active; inhibition, % at 5 µM;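 active = CYP2C19 inhibition above a set limit at 5 µM in the primary screen, cut at about 50% in these data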;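 also: plate controls were negative control wells for no effect and 2.5 mM tranylcypromine positive control for full effect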
# CYP2C9 act = human CYP2C9 activators, primary screen, biochemical, luminescence; Cytochrome P450 2C9 (Homo sapiens), P11712; recombinant CYP2C9, luciferin-H conversion; hits give high values; factor 1 = untreated enzyme, 0 = blocked; activation factor at 5 µM; 96,000 tested, 1.4% active; AID 1024, 2008;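 active = activation factor of 2 or more for CYP2C9 at a 5 µM dose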;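 also: 0 = sulfaphenazole-blocked wells and 1 = vehicle-only wells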
# MRP reversal = reversal of MRP1-mediated doxorubicin resistance, primary screen, H69AR cells, doxorubicin co-treatment; differential viability (reversal), % at 10 µM; 85,000 tested, 0.04% active; H69AR cells + 2 uM doxorubicin, CellTiter-Glo, 72 h;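 active = viability drop by adding the cancer drug above about 55%, with treated viability meeting a 40% cutoff, limit read from the data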;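 also: viability without doxorubicin minus viability with 2 µM doxorubicin for each compound; larger differential means the compound sensitizes cells more to doxorubicin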
# An asterisk follows results filed as active; . = no result given.
SMILES,CYP2C19 activ,MRP1 act,CYP2C9 inh,CYP2C19 inhib,CYP2C9 act,MRP reversal
COc1ccccc1C/C(N)=N/OC(=O)c1cccc([N+](=O)[O-])c1,0.9,-3,-142,9,2.4*,.
O=C1CC(NCc2ccc3c(c2)OCO3)C(=O)N1CCc1ccccc1 (configuration not stated),0.3,-1,47,75*,0.5,-4
Cc1oc(-c2cccs2)nc1CS(=O)CC(=O)NCCCN1CC(C)CC(C)C1 (configuration not stated),1,-3,69*,3,0.3,-1
CCNC(=O)COC(=O)c1cc(-c2ccc(OC)cc2)nc2ccccc12,0.8,2,61*,16,0.4,16
CSc1cccc(NS(=O)(=O)c2ccccc2)c1,0.7,1,66*,30,0.3,.
COc1ccc2c(CC(=O)Nc3ccc(OC)c(NS(=O)(=O)c4ccc(F)cc4)c3)coc2c1,0.3,-1,74*,72*,0.3,6
O=C(Cc1c[nH]c2ccccc12)NCc1ccc(Cl)cc1,.,-2,.,.,.,.
O=C(c1csc2ccccc12)N1CCCCCC1,0.8,-1,-47,25,1.5,11
Cc1ccc(-c2cc(-c3ccccc3Cl)[nH]n2)c(O)c1,0.8,-2,22,22,0.8,-5
N#C/C(C(=O)N1CCOCC1)=C1/SC(Cc2ccccc2Cl)C(=O)N1c1ccccc1 (configuration not stated),.,-1,.,.,.,.
CCCc1[nH]nc2c1C(CCC)C(C#N)=C(N)O2 (configuration not stated),0.4,0,6,62*,0.9,-3
NS(=O)(=O)c1cnccc1Nc1ccc(Cl)c(Cl)c1,.,1,.,.,.,.
C=CCn1c(C)cc(C(=O)COC(=O)CNC(=O)c2ccccc2)c1C,.,-2,.,.,.,.
O=C(c1cccs1)N1N=C(c2ccccc2)CC1c1ccccc1 (configuration not stated),0.3,-1,95*,68*,0.1,.
N#Cc1ccc(CSc2nnc(-c3ccccc3)n2Cc2ccco2)cc1,0.9,-2,42,12,0.6,-12
Cc1ccc(NC(=O)c2cncc(Br)c2)cc1S(=O)(=O)N(C)C,.,-2,.,.,.,.
N=c1oc2ccccc2cc1-c1nc(-c2ccc(Cl)cc2)cs1,.,-3,.,.,.,.
Cc1ccc(N2C(=O)c3oc4ccccc4c(=O)c3C2c2cccc(O)c2)nc1 (configuration not stated),.,.,.,.,.,12
O=C(Cc1ccccc1)N1CCCC1c1ccccc1 (configuration not stated),0.2,0,22,79*,0.8,12
CCc1nnc(NC(=O)CSc2nnc(Cc3ccccc3)n2Cc2ccccc2)s1,0.7,-2,43,28,0.6,-21
CC1CCc2sc(C(=O)N/N=C/c3ccc([N+](=O)[O-])cc3)cc2C1 (configuration not stated),.,0,.,.,.,.
O=C(O)CSc1nnc(-c2ccccc2)o1,0.9,1,12,10,0.9,4
CCN1CCN(S(=O)(=O)c2cc(OCC(=O)NC3CCCCC3)c(C)cc2Cl)CC1,0.7,-1,56*,33,0.4,11
COc1ccccc1C(=O)NCCc1nc2ccccc2[nH]1,0.1,1,58*,88*,0.4,-3
O=S(=O)(c1ccc(NC(=S)NCCC(c2ccccc2)c2ccccc2)cc1)N1CCOCC1,.,-5,.,.,.,.
SMILES,CYP2C19 activ,MRP1 act,CYP2C9 inh,CYP2C19 inhib,CYP2C9 act,MRP reversal
CCn1c(SCC(=O)c2cccs2)nnc1-c1cccs1,0,-3,45,98*,0.5,-3
CCOc1ccc(S(=O)(=O)N2Cc3ccccc3CC2C(=O)NCCCn2ccnc2)cc1 (configuration not stated),0,-1,97*,100*,0,6
COc1cc2nc(N3CCN(C(=O)C4CCCO4)CC3)nc(N)c2cc1OC (configuration not stated),0.7,-2,60*,33,0.4,-19
Cc1cc(C(=O)CSc2nnc(-c3ccccc3)n2-c2ccccc2)c(C)n1-c1ncn[nH]1,0.4,2,58*,62*,0.4,-3
CCOC(=O)C1=C(c2ccccc2)N(C)C(=O)NC1c1ccc(O)c(OC)c1 (configuration not stated),0.3,-2,44,69*,0.6,4
Cc1ccccc1NC(=O)CSc1nc(COc2ccccc2)nc2ccccc12,0.2,-3,95*,76*,0.1,.
COCCSc1nc2c(c(=O)[nH]c(=O)n2C)n1CCC(C)C,1,0,33,-5,0.7,-9
Cc1nc2cc(C(=O)OCC(=O)NC(C)C(C)C)ccc2n1-c1ccccc1 (configuration not stated),.,-2,.,.,.,.
O=C(CCS(=O)(=O)c1ccc(Br)s1)NC1CCCC1,1,-2,-22,1,1.2,-1
COc1ccc(NCc2nnc(SCC(=O)c3ccc(OC)cc3)n2C)cc1,0.8,-2,12,19,0.9,.
COC(=O)C1=C(C)N=C2SCCC(=O)N2C1c1ccc(OC(=O)c2ccco2)cc1 (configuration not stated),.,-2,.,.,.,16
CCOC(=O)CSc1nc2cc(C(=O)N3CCC(C(N)=O)CC3)ccc2c(=O)n1-c1ccccc1,0.7,0,59*,26,0.4,13
C=CCC1(C#N)C(SC)=NC2=C(C(=O)CC(C)(C)C2)C1c1ccc(Br)cc1 (configuration not stated),.,2,.,.,.,.
CCOC(=O)C(NC(=O)OC(C)C)(Nc1nccs1)C(F)(F)F (configuration not stated),0.4,1,-6,55*,1.1,-11
COC(=O)c1c(-c2ccccc2)csc1NC(=O)c1c(-c2ccccc2)noc1C,.,2,.,.,.,.
COc1ccc(Cl)cc1-c1nc(-c2ccncc2)no1,0.2,-5,38,79*,0.6,11
O=C(N/N=C/c1ccco1)C1COc2ccccc2O1 (configuration not stated),.,2,.,.,.,.
COC(=O)c1ccc(N2CCC(c3cc(-c4ccc(OC)cc4)n[nH]3)CC2)c([N+](=O)[O-])c1,0.5,-2,49,48,0.5,.
CC(C)NC(=O)Cn1c(SCC(=O)N2CCCc3ccccc32)nc2ccccc21,0.4,-1,85*,58*,0.2,-2
O=C(OC(C(=O)NCc1cccs1)c1ccccc1Cl)c1ccco1 (configuration not stated),0.1,-3,91*,88*,0.1,25
O=C(c1ccc(-c2ccc(Cl)cc2)o1)N1CCN(c2ccc([N+](=O)[O-])cc2Cl)CC1,0.3,-2,92*,70*,0.1,.
CCOC(=O)c1cnc(-c2ccccc2)nc1Oc1cccc(Cl)c1,1,-1,51*,3,0.5,.
COc1cc2c(cc1OC)CN(CC(=O)Nc1ccc3c(c1)OC(F)(F)O3)CC2,0.7,1,40,30,0.6,.
